TDP1 inh = TDP1 (human) enzyme inhibition; Q9NUW8; recombinant TDP1, AlphaScreen DNA substrate cleavage; Potency, µM (titrated, usually from 130 µM), actives largely listed as inhibitors; hit rate 0.28% among 350,000; further: nearly all actives have a fitted effect of over 40% in size
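E. coli-derived human Tdp1, 1 nM final. Cpd preinc 15 min RT; substrate 15 nM final, 5 min RT; AS bead mix 10 ug/ml final, 10 min RT. Signal loss = tyrosine-FITC cleavage. No-enzyme wells = max signal.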
PI4K2A block = inhibitors of human PI4K2A; Q9BTU6; purified PI4K2A, ADP-Glo luminescence, 1 h; hits give low values; activity change, negative = inhibition, % at 76.9 µM; hit rate 0.13% among 420,000; AID 1346378; in the data active means activity change below about -50%; inconclusive means mostly about -30% to -49%
Target sequence (Q9BTU6 whole entry, looked up): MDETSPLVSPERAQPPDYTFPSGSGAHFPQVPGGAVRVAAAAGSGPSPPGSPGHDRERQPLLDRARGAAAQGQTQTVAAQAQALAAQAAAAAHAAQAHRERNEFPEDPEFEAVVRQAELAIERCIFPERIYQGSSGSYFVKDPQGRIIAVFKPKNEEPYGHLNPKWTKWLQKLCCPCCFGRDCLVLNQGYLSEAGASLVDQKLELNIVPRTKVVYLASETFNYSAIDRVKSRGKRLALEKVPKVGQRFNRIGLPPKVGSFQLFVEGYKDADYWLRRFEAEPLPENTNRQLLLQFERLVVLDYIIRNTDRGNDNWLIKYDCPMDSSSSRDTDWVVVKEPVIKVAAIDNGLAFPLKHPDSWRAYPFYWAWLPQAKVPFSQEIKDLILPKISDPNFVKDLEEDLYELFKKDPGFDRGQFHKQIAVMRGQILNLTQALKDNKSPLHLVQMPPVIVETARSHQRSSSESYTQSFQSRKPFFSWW
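PI4K2A activity was measured by ADP-Glo luminescence: enzyme (4 ug/mL stock) and phosphatidylinositol (1.2 mM stock) in Tris pH 7.5/MgCl2/EGTA/Triton X-100 buffer were reacted with ATP (300 microM stock) for one hour at ambient temperature.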
FEN1 inhibitor = inhibitors of human flap endonuclease 1. Potency, µM (highest dose often 114 µM), hits mostly inhibitors. hit rate 0.35% among 390,000. Recombinant FEN1 flap cleavage, fluorescence, 15 min. P39748; further: nearly all actives have a fitted effect of over 65% in size
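Compounds are tested as a concentration series against 10 nM FEN1; after a 15 min room-temperature preincubation, 50 nM substrate starts cleavage, with plate reads at 0 and 15 min. Normalized responses are fitted by a Hill equation.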
PGK inhibitor = inhibitors of T. brucei phosphoglycerate kinase | PGK/GAPDH coupled, Kinase-Glo luminescence, 60 min | Potency, µM (series often up to 57.5 µM), actives largely listed as inhibitors | P07378 | hit rate 0.043% among 380,000; further: nearly all actives have a fitted effect of over 60% in size
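Luminescent ATP detection (Kinase-Glo Plus) follows a 60-minute room-temperature incubation, with wells lacking PGK as controls. Buffer: 100 mM TEA (pH 7.6), 5 mM MgCl2, 0.01% Tween-20. Coupling enzyme GAPDH (100 nM final) supplies unstable 1,3-BPG in-well.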
APE1 inh-1 = APE1 (human) endonuclease inhibition; Potency, µM (series often up to 65.8 µM), usual class: inhibitors; hit rate 0.35% among 350,000; P27695; recombinant APE1, TAMRA/BHQ-2 abasic DNA cleavage fluorescence; further: nearly all actives have a fitted effect of over 55% in size
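Kinetic fluorescence read (525 ex/598 em nm, three reads 60 s apart) of AP-site incision; signal = third minus first read. Enzyme 0.75 nM, dual-labelled THF duplex 50 nM, compound preincubation 15 min RT.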
Tb PFK block = blocks T. brucei phosphofructokinase | O15648 | T. brucei PFK, ADP-Glo luminescence | Potency, µM (titrated, usually from 57.5 µM), actives largely listed as inhibitors | hit rate 0.17% among 330,000 | AID 485367; further: nearly all actives have a fitted effect of over 60% in size
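PFK 1.25 nM, F6P 0.5 mM, ATP 0.1 mM, 0.1 M TEA pH 8.0, 5 mM MgCl2, 0.01% Tween20, 0.1% BSA; 45 min RT. ADP-Glo readout. qHTS titration up to 57 uM; curves fitted, compounds curve-classed.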
DNA dye displace = DNA dye displacement counter-screen activity; shares compounds with APE1 inh-1; DNA fluorescent dye displacement counterscreen, fluorescence; Potency, µM (doses to about 28.5 µM), usual class: inhibitors; hit rate 7% among 480;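 further: loss of thiazole orange fluorescence as the dye is displaced from duplex DNA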
EndoIV counter = blocks E. coli endonuclease IV DNA cleavage. shares compounds with APE1 inh-1. E. coli Endo IV, fluorogenic AP-site DNA cleavage. Potency, µM (series often up to 27.1 µM), usual class: inhibitors. hit rate 4% among 560. AID 2565
APE1 inh-2 = confirmation of inhibitors of human APE1 endonuclease | shares compounds with APE1 inh-1 | purified APE1, fluorogenic abasic-site DNA cleavage | Potency, µM (doses to about 57.1 µM), most hits filed as inhibitors | hit rate 44% among 750; further: nearly all actives have a fitted effect of over 30% in size
APE1 FP inh = compounds that displace a DNA probe from human APE1 | hit rate 7% among 480 | APE1 binding to TAMRA-labelled double-stranded DNA, fluorescence polarization displacement | shares compounds with APE1 inh-1 | Potency, µM (series often up to 28.5 µM), usual class: inhibitors
Hits are given with their value; 0 = inactive; ? = inconclusive; - = not tested or not shown; [ ] = dose if it differs, or a comment. The list is not random: actives were taken first. Their share in the collection is about 0.8%. Unless noted, the call rests on the fitted dose curve; in most records, active means well fitted curve in the direction sought with a large enough effect; inconclusive means small, poorly fitted or top-dose-only effect, or another doubt; inactive means no such curve, though single readings can be large; an effect the other way counts as inactive or inconclusive.

SMILES	TDP1 inh	PI4K2A block	FEN1 inhibitor	PGK inhibitor	APE1 inh-1	Tb PFK block	DNA dye displace	EndoIV counter	APE1 inh-2	APE1 FP inh
[O][C@H]1[C@@H](O)[C@@H](CO)O[C@@H](O[C@@H]2[C@@H]3OC[C@H]2O[C@H](O[C@@H]2[C@@H](O)[C@H](C[C@@H]4[C@@H]5OC[C@H]4O[CH][C@@H]5O)O[C@H](CO)[C@@H]2OS(=O)(=O)O)[C@@H]3OS(=O)(=O)O)[C@@H]1O	0	-	-	-	10µM	-	0	0	7.1µM	0
Cc1ccc(/C=C2\SC(=S)N(c3cccnc3)C2=O)o1	-	0	0	0	16µM	0	?	0	0	0
O=c1cc(CCl)nc2sc3ccccc3n12	50µM	0	0	0	?	0	-	-	?	-
COc1ccc2nc3cc(Cl)ccc3c(Nc3cc(C(C)C)c(O)cc3C)c2c1	0	0	0	0	0	0	-	-	-	-
O=C(Nc1nc2nccc(-c3ccccc3)n2n1)c1ccccc1	79µM	0	0	0	0	0	-	-	0	-
COc1ccc(OCc2cc(C(=O)O)c(C)o2)cc1	14µM	-	-	-	25µM	0	-	-	40µM	-
O=C1C=CC2=C3c4cc(O)c(O)cc4CC3(O)COC2=C1O (configuration not stated)	?	?	3.5µM	2.8µM	0.11µM	-	?	0	1.4µM	18µM
Cc1nc(C(C)Nc2ncnc3ccc(-c4ccc5c(c4)OCO5)cc23)cs1 (configuration not stated)	0	-	-	-	-	-	-	-	-	-
CC1(C)OC(=O)C(=Cc2ccc(-c3ccc(Cl)c(C(=O)O)c3)o2)C(=O)O1	50µM	0	?	0	22µM	0	0	0	?	0
O=c1c(OC2OC(CO)C(O)C(O)C2OC2OC(CO)C(O)C(O)C2OC2OC(CO)C(O)C(O)C2O)c(-c2ccc(O)c(O)c2)oc2cc(O)cc(O)c12 (configuration not stated)	-	0	0	0	?	0	0	0	10µM	?
C[N+]1(CC(=O)c2ccc(Cl)cc2)CCOCC1	-	-	0	-	-	-	-	-	-	-
Cc1cccc(NC(=O)CN2C(=O)N/C(=C\c3cccn3-c3cccc(C(=O)O)c3)C2=O)c1	-	0	?	0	?	0	0	0	?	0
O=C(CCCOc1ccc(Cl)cc1Cl)Nc1ccccn1	0	0	0	0	0	0	-	-	-	-
Oc1ccc(NCc2ccccc2F)c2cccnc12	0	-	-	-	-	-	-	-	-	-
CC1OC(OCC2OC(Oc3c(-c4ccc(O)cc4)oc4cc(O)cc(O)c4c3=O)C(O)C(O)C2O)C(O)C(O)C1O (configuration not stated)	0	0	?	?	3.5µM	0	?	0	3.2µM	0
O=C(Nc1ccccc1)N1CCCC2CCCCC21 (configuration not stated)	0	0	0	0	0	0	-	-	-	-
NC(=O)c1ccc2c(=O)n3c(-c4cc(Cl)c(N)c(Cl)c4)csc3nc2c1	79µM	0	?	0	0	0	-	-	0	-
Cc1ccc(C)n1Cc1ccc(C(=O)O)cc1	3.5µM	?	4µM	3.2µM	3.5µM	6.7µM	-	-	14µM	-
Cc1cc2c(s1)c1cnn(Cc3cccc(Cl)c3)c(=O)c1n2C	0	-	-	-	-	-	-	-	-	-
O=c1/c(=C/c2ccco2)sc2nc(-c3ccccc3Br)nn12	0	0	0	0	22µM	0	0	0	?	0
O=C(O)CCN1C(=O)/C(=C/c2ccc(-c3nc4ccccc4s3)o2)SC1=S	0	0	0	0	0	0	-	-	-	-
COC(=O)c1ccc(N2NC(=O)/C(=C/c3ccc(-c4ccc(Cl)c(C(=O)O)c4)o3)C2=O)cc1	-	0	?	?	25µM	0	6.3µM	0	?	0
CC(=O)Nc1cccc(-c2nc3ccccc3s2)c1	0	0	0	0	0	0	-	-	-	-
COc1c(-c2ccc(O)c(O)c2)oc2cc(O)cc(O)c2c1=O	0	0	25µM	?	?	?	?	0	?	0
CC(C)(C)n1ncc2c(=O)n(Cc3ccc(OC(F)(F)F)cc3)cnc21	-	-	0	-	0	-	-	-	-	-
SMILES	TDP1 inh	PI4K2A block	FEN1 inhibitor	PGK inhibitor	APE1 inh-1	Tb PFK block	DNA dye displace	EndoIV counter	APE1 inh-2	APE1 FP inh
[N-]=[N+]=Nc1ccc(C(=O)CSC[C@H](NC(=O)CC[C@H](N)C(=O)O)C(=O)NCC(=O)O)cc1	?	0	-	-	?	-	-	0	0	-
NC(=O)c1ccc[n+]([C@@H]2O[C@H](COP(=O)([O-])OP(=O)(O)OC[C@H]3O[C@@H](n4cnc5c(N)ncnc54)[C@H](O)[C@@H]3O)[C@@H](O)[C@H]2O)c1	-	-	-	-	0	-	-	-	-	-
CC1(C)OC(=O)Nc2ccc(Br)cc21	-	0	-	-	-	-	-	-	-	-
O=C(NC1CC1)c1cc(-c2ccco2)nc2ccccc12	4.5µM	?	?	?	11µM	0	?	?	25µM	0
COc1ccc(OC(=O)N(CC(=O)O)Cc2ccc(OCCc3nc(-c4ccccc4)oc3C)cc2)cc1	-	0	-	-	-	-	-	-	-	-
Cn1c(SCC(=O)Nc2ccc3nc(SCC(=O)N4CCCC4)sc3c2)nnc1-c1ccccc1	50µM	0	0	0	?	0	-	-	0	-
CC1=NN(c2ccc(Cl)c(C(=O)O)c2)C(=O)/C1=C\c1ccc(-c2ccc(C(=O)O)cc2)o1	79µM	?	?	0	25µM	0	?	0	13µM	0
O=C(Cc1ccccc1)Nc1sc2c(c1C(=O)Nc1cccc(Cl)c1)CCCC2	0	-	-	-	-	-	-	-	-	-
CCN(CC)c1ccc(C(=O)O)cc1	0	0	0	0	0	0	-	-	-	-
CC1(OC(=O)c2cccs2)C(=O)C=C2C=C3CCCN3C=C2C1=O (configuration not stated)	-	?	?	?	8.9µM	0	0	0	?	0
